From the supplement of paper PMC10849652
Targets with a hit are over-represented here; the source holds about 7,900 in all. About 0.6% of all pairs of compound and target were hits.

Compound: C=CC(=O)N1CCC[C@@H](n2nc(-c3ccc(Oc4ccccc4)cc3)c3c(N)ncnc32)C1 [ibrutinib]
Assay: log2 fold change, soluble protein after heating vs DMSO (PISA); higher = thermal stabilisation; K562 cells, 10 uM, 30 min; active = over 0.2 and 3.5 SD of the protein, either way, in both replicates (recomputed)
Summary of the method: (§1)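 Aliquots of K562 cells (2×10^6 cells/mL) treated with 10 μM compound for 30 min were heated for 3 min over 48°C-58°C. After pooling and extraction in PBS with 0.5% NP-40 at 4°C, soluble protein from a 21,000xg, 90 min spin was quantified by TMTpro 16plex LC-MS/MS with channel sums equalised. Thermal stability is expressed against control samples, from duplicates, as a log2 fold change.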

UniProt Q16850, sequence (Q16850 whole entry, looked up): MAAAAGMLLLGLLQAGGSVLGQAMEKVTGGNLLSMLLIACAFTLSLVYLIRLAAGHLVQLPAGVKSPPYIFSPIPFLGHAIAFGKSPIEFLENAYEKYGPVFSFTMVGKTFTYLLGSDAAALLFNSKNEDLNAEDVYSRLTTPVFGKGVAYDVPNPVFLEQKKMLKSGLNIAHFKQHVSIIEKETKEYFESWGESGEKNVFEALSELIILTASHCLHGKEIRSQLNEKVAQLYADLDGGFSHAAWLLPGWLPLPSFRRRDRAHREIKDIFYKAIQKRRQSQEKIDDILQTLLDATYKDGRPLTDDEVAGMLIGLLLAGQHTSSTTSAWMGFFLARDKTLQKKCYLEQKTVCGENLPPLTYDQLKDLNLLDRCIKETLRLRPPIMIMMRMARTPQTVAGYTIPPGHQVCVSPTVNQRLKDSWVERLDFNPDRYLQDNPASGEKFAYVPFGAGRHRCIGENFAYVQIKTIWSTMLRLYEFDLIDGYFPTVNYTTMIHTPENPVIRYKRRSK
UniProt Q9H467, sequence (Q9H467 whole entry, looked up): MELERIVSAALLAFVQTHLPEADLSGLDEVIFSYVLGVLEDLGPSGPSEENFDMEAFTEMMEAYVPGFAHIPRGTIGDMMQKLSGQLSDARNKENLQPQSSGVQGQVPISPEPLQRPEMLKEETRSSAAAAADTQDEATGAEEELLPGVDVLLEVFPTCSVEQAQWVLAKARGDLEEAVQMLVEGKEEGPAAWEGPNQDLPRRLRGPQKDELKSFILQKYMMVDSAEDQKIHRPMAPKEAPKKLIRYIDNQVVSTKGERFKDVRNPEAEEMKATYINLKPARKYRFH
UniProt P17844, sequence (P17844 whole entry, looked up): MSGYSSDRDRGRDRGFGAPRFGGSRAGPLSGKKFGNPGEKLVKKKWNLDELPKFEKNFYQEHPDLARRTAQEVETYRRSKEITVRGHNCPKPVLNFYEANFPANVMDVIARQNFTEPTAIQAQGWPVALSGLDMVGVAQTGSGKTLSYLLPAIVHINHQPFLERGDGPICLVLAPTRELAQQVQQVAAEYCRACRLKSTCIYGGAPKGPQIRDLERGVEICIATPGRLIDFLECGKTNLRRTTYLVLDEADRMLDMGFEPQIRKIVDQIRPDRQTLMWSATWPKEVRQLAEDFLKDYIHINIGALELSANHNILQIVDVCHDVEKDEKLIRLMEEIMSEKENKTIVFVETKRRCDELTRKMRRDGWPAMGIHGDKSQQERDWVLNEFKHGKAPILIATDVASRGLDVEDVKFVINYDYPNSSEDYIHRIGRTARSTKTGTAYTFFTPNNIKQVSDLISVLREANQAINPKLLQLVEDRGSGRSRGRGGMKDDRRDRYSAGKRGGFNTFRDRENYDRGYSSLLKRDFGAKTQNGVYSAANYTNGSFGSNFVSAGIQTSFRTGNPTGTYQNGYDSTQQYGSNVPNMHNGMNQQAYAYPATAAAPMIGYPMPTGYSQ
UniProt Q9H4H8, sequence (Q9H4H8 whole entry, looked up): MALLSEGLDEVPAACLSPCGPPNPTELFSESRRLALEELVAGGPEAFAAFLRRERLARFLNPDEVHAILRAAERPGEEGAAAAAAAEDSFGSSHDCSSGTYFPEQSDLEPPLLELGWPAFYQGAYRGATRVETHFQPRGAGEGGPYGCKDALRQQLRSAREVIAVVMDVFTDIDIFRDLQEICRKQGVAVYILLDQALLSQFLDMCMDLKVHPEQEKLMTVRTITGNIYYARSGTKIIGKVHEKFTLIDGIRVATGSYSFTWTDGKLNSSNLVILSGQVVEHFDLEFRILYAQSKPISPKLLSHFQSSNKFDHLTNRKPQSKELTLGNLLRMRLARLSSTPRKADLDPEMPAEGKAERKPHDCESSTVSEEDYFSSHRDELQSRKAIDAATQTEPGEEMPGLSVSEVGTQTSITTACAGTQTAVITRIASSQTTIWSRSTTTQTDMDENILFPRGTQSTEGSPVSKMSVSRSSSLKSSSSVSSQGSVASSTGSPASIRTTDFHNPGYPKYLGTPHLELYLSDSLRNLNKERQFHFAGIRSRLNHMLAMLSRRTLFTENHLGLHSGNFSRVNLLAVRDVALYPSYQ
UniProt Q96DA6, sequence (Q96DA6 whole entry, looked up): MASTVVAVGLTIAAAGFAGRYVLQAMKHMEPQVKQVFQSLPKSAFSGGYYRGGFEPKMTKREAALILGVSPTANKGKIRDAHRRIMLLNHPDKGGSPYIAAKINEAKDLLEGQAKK
UniProt P25685, sequence (P25685 whole entry, looked up): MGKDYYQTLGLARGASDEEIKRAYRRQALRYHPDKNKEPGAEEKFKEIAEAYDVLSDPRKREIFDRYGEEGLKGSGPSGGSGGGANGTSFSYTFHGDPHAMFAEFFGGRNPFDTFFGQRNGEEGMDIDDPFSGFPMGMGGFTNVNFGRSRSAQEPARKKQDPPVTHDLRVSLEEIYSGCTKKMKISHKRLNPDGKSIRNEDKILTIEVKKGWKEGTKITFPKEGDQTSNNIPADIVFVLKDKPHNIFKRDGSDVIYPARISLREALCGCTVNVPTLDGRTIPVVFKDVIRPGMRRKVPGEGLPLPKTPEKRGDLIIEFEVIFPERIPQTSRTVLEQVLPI
UniProt Q14203, sequence (Q14203 whole entry, looked up): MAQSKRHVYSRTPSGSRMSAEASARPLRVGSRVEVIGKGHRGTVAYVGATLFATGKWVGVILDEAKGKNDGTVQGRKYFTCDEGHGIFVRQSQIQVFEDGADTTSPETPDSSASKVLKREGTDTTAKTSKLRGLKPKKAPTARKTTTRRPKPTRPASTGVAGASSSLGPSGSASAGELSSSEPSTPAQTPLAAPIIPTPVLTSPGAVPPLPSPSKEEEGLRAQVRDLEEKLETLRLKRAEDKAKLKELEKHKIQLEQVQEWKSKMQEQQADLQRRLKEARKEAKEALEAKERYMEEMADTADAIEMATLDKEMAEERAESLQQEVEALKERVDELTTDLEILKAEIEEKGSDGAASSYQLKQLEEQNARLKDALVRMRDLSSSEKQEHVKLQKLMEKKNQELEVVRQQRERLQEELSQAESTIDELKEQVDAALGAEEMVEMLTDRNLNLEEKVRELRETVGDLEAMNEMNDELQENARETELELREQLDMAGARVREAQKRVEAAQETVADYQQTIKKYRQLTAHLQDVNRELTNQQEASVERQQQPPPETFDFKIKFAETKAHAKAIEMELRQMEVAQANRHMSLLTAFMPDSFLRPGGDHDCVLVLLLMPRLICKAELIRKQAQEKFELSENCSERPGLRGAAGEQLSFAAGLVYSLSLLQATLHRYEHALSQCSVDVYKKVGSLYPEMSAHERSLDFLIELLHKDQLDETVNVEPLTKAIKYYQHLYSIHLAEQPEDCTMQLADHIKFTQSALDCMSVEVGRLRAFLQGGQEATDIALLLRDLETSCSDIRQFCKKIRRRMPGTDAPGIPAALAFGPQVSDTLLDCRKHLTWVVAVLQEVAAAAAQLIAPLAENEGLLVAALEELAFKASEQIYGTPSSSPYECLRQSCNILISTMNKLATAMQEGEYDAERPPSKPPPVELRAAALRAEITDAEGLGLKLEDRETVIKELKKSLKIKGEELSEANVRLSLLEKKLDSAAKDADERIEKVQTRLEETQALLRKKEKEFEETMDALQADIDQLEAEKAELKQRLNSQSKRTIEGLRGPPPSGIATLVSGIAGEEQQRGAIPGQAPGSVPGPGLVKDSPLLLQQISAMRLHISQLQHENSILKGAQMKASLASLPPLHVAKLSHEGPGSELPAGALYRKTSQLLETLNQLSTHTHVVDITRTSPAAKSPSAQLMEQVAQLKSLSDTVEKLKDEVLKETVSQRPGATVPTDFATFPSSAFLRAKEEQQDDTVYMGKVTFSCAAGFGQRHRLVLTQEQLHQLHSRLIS
UniProt P60842, sequence (P60842 whole entry, looked up): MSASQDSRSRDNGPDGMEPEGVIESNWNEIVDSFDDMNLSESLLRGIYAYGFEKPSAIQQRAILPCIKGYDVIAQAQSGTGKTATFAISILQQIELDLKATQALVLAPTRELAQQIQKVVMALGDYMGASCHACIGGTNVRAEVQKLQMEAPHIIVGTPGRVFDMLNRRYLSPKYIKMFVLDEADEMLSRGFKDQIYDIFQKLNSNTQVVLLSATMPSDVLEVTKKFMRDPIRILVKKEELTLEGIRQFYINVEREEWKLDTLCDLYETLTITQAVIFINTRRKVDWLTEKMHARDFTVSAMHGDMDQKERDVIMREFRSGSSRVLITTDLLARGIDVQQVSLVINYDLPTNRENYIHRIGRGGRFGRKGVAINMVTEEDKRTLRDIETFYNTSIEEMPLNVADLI
UniProt P09622, sequence (P09622 whole entry, looked up): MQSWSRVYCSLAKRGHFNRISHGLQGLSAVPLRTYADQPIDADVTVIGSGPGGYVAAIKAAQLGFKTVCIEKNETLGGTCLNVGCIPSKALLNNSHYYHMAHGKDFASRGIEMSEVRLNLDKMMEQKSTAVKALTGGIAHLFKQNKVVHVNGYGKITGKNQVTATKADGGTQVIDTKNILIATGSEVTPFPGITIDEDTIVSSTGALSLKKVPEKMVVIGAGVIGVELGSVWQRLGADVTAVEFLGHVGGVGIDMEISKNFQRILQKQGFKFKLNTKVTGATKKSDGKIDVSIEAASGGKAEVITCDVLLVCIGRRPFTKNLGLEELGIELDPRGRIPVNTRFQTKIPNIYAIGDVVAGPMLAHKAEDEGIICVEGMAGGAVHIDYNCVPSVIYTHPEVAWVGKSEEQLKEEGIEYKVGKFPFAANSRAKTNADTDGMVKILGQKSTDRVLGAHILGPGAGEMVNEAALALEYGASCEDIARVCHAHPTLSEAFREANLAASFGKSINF
UniProt P29692, sequence (P29692 whole entry, looked up): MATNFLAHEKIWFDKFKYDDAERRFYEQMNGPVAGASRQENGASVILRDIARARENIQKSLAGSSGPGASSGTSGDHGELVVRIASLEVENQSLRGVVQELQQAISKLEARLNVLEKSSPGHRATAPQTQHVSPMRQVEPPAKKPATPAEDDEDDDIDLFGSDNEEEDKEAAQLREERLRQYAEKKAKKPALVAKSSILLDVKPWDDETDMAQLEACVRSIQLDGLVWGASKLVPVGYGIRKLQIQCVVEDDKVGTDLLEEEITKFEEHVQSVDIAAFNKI

Target	log2 fold change
EOGT (UniProt Q5NDL2)	0.005 (inactive)
CUEDC2 (UniProt Q9H467)	-0.011 (inactive)
DDX5 (UniProt P17844)	0.002 (inactive)
EIF4E2 (UniProt O60573)	-0.007 (inactive)
ERLIN1 (UniProt O75477)	-0.06 (inactive)
EEF1AKNMT (UniProt Q8N6R0)	-0.116 (inactive)
EIF4A1 (UniProt P60842)	-0.022 (inactive)
DCTPP1 (UniProt Q9H773)	0.011 (inactive)
DNAJB12 (UniProt Q9NXW2)	0.004 (inactive)
DDX4 (UniProt Q9NQI0)	-0.046 (inactive)
EXOC2 (UniProt Q96KP1)	-0.018 (inactive)
DMAC1 (UniProt Q96GE9)	0.048 (inactive)
EEA1 (UniProt Q15075)	0.002 (inactive)
DDX46 (UniProt Q7L014)	-0.034 (inactive)
CYP51A1 (UniProt Q16850)	0.039 (inactive)
DCTN1 isoform 4 (UniProt Q14203)	-0.02 (inactive)
CWC27 (UniProt Q6UX04)	-0.111 (inactive)
DNAJC19 (UniProt Q96DA6)	0.024 (inactive)
DUS2 (UniProt Q9NX74)	0.041 (inactive)
ECH1 (UniProt Q13011)	-0.003 (inactive)

Target	log2 fold change
DBT (UniProt P11182)	0.019 (inactive)
FAAP100 (UniProt Q0VG06)	-0.247 (inactive)
FAM207A (UniProt Q9NSI2)	-0.082 (inactive)
EEF1D isoform 2 (UniProt P29692)	-0.039 (inactive)
DNAH11 (UniProt Q96DT5)	0.103 (inactive)
DAB2 (UniProt P98082)	0.004 (inactive)
DYNC1LI2 (UniProt O43237)	0.083 (inactive)
DNAJC7 (UniProt Q99615)	-0.012 (inactive)
DLD (UniProt P09622)	0.007 (inactive)
DCAF10 (UniProt Q5QP82)	0 (inactive)
DCAF6 isoform 3 (UniProt Q58WW2)	-0.004 (inactive)
FAM122A (UniProt Q96E09)	0.016 (inactive)
FAM83D (UniProt Q9H4H8)	-0.094 (inactive)
DNAJB1 (UniProt P25685)	-0.011 (inactive)
DNTTIP2 (UniProt Q5QJE6)	0.045 (inactive)
CTSL (UniProt P07711)	0.009 (inactive)
CTSV (UniProt O60911)	-0.002 (inactive)
EDC3 (UniProt Q96F86)	-0.082 (inactive)
EIF3J (UniProt O75822)	-0.031 (inactive)

Compound: CC(=O)c1cnc2ccc(-c3cc(Cl)c(O)c(Cl)c3)nc2c1N[C@H]1CC[C@H](CN(C)C)CC1
Assay: as above
Summary of the method: as §1

Target	log2 fold change
EOGT (UniProt Q5NDL2)	0.006 (inactive)
CUEDC2 (UniProt Q9H467)	0.003 (inactive)
DDX5 (UniProt P17844)	-0.358 (active)
EIF4E2 (UniProt O60573)	-0.272 (inactive)
ERLIN1 (UniProt O75477)	0.105 (inactive)
EEF1AKNMT (UniProt Q8N6R0)	-0.026 (inactive)
EIF4A1 (UniProt P60842)	-0.131 (inactive)
DCTPP1 (UniProt Q9H773)	0.03 (inactive)
DNAJB12 (UniProt Q9NXW2)	-0.013 (inactive)
DDX4 (UniProt Q9NQI0)	-0.035 (inactive)
EXOC2 (UniProt Q96KP1)	-0.048 (inactive)
DMAC1 (UniProt Q96GE9)	0.034 (inactive)
EEA1 (UniProt Q15075)	0.02 (inactive)
DDX46 (UniProt Q7L014)	-0.299 (inactive)
CYP51A1 (UniProt Q16850)	-0.028 (inactive)
DCTN1 isoform 4 (UniProt Q14203)	-0.001 (inactive)
CWC27 (UniProt Q6UX04)	-0.133 (inactive)
DNAJC19 (UniProt Q96DA6)	0.038 (inactive)
DUS2 (UniProt Q9NX74)	-0.063 (inactive)
ECH1 (UniProt Q13011)	-0.058 (inactive)

Target	log2 fold change
DBT (UniProt P11182)	0.021 (inactive)
FAAP100 (UniProt Q0VG06)	-0.025 (inactive)
FAM207A (UniProt Q9NSI2)	0.057 (inactive)
EEF1D isoform 2 (UniProt P29692)	0.012 (inactive)
DNAH11 (UniProt Q96DT5)	0.126 (inactive)
DAB2 (UniProt P98082)	-0.093 (inactive)
DYNC1LI2 (UniProt O43237)	0.099 (inactive)
DNAJC7 (UniProt Q99615)	-0.007 (inactive)
DLD (UniProt P09622)	0.043 (inactive)
DCAF10 (UniProt Q5QP82)	-0.006 (inactive)
DCAF6 isoform 3 (UniProt Q58WW2)	-0.018 (inactive)
FAM122A (UniProt Q96E09)	-0.015 (inactive)
FAM83D (UniProt Q9H4H8)	0.022 (inactive)
DNAJB1 (UniProt P25685)	-0.017 (inactive)
DNTTIP2 (UniProt Q5QJE6)	-0.265 (inactive)
CTSL (UniProt P07711)	0.099 (inactive)
CTSV (UniProt O60911)	0.09 (inactive)
EDC3 (UniProt Q96F86)	-0.643 (active)
EIF3J (UniProt O75822)	0.035 (inactive)
